# Compound activity: PubChem BioAssay, National Center for Advancing Translational Sciences (NCATS)
# A selection: hits, their analogues and other compounds. The true share with any hit is near 3%.
# Tau fibril ThT – tau fibrillization inhibition (ThT binding) | recombinant tau K18 P301L, heparin-induced fibrillization, ThT fluorescence | Potency, µM (titrated, usually from 57.4 µM), without a hit: at the top dose activity, negative = inhibition, hits mostly inhibitors | 270,000 tested, 2.1% active; note: nearly all actives have a fitted effect of over 55% in size
# Target sequence (P10636 561-689 P618L limits assumed): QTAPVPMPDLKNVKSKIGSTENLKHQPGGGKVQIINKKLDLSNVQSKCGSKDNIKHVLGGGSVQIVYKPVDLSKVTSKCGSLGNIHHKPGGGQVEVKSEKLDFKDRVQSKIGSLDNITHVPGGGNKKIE
#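 Fibril formation assay: tau K18 P301L at 15 uM with trace Alexa 594 label, heparin inducer 20 uM, pH 7 sodium acetate buffer, 37 C for 6 hr; endpoint ThT signal.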
# TR SRC2 fluor cs – counter-screen for TRb-SRC2 inhibitors: fluorescence interference; AID 1479; Potency, µM (titrated, usually from 106 µM), inactives show at the top dose fluorescence change, negative = quenching; 280,000 tested, 0.29% active; TRb/SRC2 Texas Red total fluorescence interference; active = well fitted curve in either direction with a large enough effect; inconclusive = small, poorly fitted or top-dose-only effect
#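 Human TRb ligand-binding domain at 0.6 uM with 20 nM Texas Red SRC2 peptide in Tris buffer containing 1 uM T3 and 5% DMSO, incubated with compound 5 h at ambient temperature. Total fluorescence (555/632 nm) calculated as parallel + 2 × perpendicular.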
# Tau fluor cs – counter-screen for tau fibril formation inhibitors. tau K18 P301L Alexa594 fluorescence, heparin fibrillization. Potency, µM (top dose mostly 57.7 µM), without a hit: at the highest dose activity change, negative = decrease. 280,000 tested, 0.93% active; note: nearly all actives have a fitted effect of over 55% in size
#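 Human tau K18 P301L (15 uM unlabeled, 0.24 uM Alexa 594-labeled) in 100 mM sodium acetate pH 7 with 20 uM heparin, 6 hr at 37 C. ThT 30 uM added, 1 hr ambient; Alexa 594 FP and total fluorescence read at 555/632 nm.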
# TRb SRC2 PPI – TRbeta-SRC2 interaction inhibition; Potency, µM (series often up to 106 µM), for the others: at the top dose activity change, negative = inhibition, hits mostly inhibitors; 280,000 tested, 0.065% active; P10828; TRbeta-SRC2 peptide binding, fluorescence polarization; receptor liganded with 1 µM T3;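 note: plate controls were bound peptide for no effect and peptide without receptor for full effect; nearly all actives have a fitted effect of over 50% in size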
# Target sequence (P10828 whole entry, looked up): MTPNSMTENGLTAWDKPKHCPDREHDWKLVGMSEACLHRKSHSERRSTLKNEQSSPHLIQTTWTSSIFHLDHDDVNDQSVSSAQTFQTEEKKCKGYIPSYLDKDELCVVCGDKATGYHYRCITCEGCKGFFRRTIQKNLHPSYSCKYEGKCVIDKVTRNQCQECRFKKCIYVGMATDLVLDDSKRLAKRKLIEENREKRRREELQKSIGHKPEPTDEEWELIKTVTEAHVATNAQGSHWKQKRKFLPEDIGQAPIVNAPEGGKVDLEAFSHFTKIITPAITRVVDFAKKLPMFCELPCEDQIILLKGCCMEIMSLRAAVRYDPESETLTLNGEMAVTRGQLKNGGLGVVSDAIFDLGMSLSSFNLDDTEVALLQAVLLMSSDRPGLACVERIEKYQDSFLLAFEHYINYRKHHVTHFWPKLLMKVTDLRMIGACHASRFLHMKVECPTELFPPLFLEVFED
#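 Fluorescence polarization of 20 nM Texas Red SRC2 peptide (20-aa NR interaction domain) bound to 0.6 uM human TRb ligand-binding domain, with 1 uM T3, after 5 hr at ambient temperature; inhibition seen as decreased polarization.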
# Tau FP inhib – blocks human tau fibril formation measured by polarization; P10636; K18 P301L tau heparin fibrillization, Alexa594 FP, 6 h; Potency, µM (series often up to 57.7 µM), for the others: top-dose activity, negative = inhibition, most hits filed as inhibitors; 280,000 tested, 0.39% active; note: nearly all actives have a fitted effect of over 55% in size
#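 Steps: dispense K18 P301L tau (15 uM plus 0.24 uM Alexa 594 tracer, final) in pH 7 sodium acetate; add compound; add heparin (20 uM final); incubate 6 hr, 37 C; add ThT (30 uM final); after 1 hr ambient, read FP.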
# Numbers without * were called inactive; ? = inconclusive; . = no result shown; [ ] = another dose, or the depositor's remark. Unless noted, calls come from the whole dose curve; as a rule, active = well fitted curve in the direction sought with a large enough effect; inconclusive = small, poorly fitted or top-dose-only effect, or another doubt; inactive = no such curve, though single readings can be large; an effect the other way counts as inactive or inconclusive. Unless noted, % is set by controls: 0 for no effect and ±100 for the full control effect; potency is the fitted concentration of half-maximal effect.
SMILES,Tau fibril ThT,TR SRC2 fluor cs,Tau fluor cs,TRb SRC2 PPI,Tau FP inhib
Cc1ccc(NC(=O)c2c(NC(=O)C(F)(F)F)sc3c2CCCCC3)cc1,14.1µM*,-9.5%,?,0.3%,9.6%
COc1ccc2c(c1)-c1nc(/N=C/c3ccc(O)c(OC)c3)sc1CC2,31.6µM*,-1.1%,-24.2%,1.0%,?
CCC(C)OC(=O)N1CCCCC1CCO (stereo not given),.,-9.7%[201 µM],.,-7.6%[201 µM],.
N#Cc1c(N)oc(-c2ccco2)c1-c1ccco1,14.1µM*,-3.3%,?,-7.9%,-5.9%
Cc1ccccc1NC(NC(=O)OCCn1c([N+](=O)[O-])cnc1C)C(Cl)(Cl)Cl (stereo not given),-0.9%,7.08µM*[quencher],-8.4%,-25.9%[53 µM],7.5%
O=C1C(NS(=O)(=O)c2cccs2)=C(N2CCN(c3ccccc3)CC2)C(=O)c2ccccc21,6.31µM*,-3.1%,?,-2.2%,?
Cc1ccc(NC(=O)c2cnn3c(C(F)F)cc(-c4ccccc4)nc23)cc1F,-6.5%,3.3%,-9.9%,0.8%,-9.2%
O=c1cccccc1NN=C1CCCCC1,.,-2.7%,-14.8%,9.1%,-6.6%
CCN(c1ccc(OC)cc1)S(=O)(=O)c1ccc2[nH]c3c(c2c1)CCCCC3,-6.9%,-10.6%,10µM*[quencher],0.9%,0.7%
CCOc1cc(C(=O)Nc2ccc3nc(Nc4cccc(Cl)c4)cc(C)c3c2)cc(OCC)c1OCC,?,4.1%,2.24µM*[quencher],5.1%,-6.8%
NC(CCC(=O)N[C@@H](CS)C(=O)NCC(=O)O)C(=O)O (stereo not given in full),31.6µM*,-0.7%,-17.9%,0.2%,?
CC1=C(c2ccc(Cl)cc2)S(=O)(=O)N=C1N1CCC(C(=O)NCCc2ccco2)CC1,-16.9%,-4.5%,-6.5%,1.8%,-8.1%
COC(=O)[C@H](COC(C)(C)C)NC(=O)O[C@@H]1C(=O)c2ccc(OC)cc2O[C@H]1c1cccc(C(F)(F)F)c1,-5.5%,-0.4%,-13.4%,-2.1%,4.8%
COC(=O)C(C(C)=O)C1c2ccccc2C=C(C)N1C(=O)OC (stereo not given),-6.4%[11.5 µM],-0.9%[11.2 µM],-4.4%[11.6 µM],-1.4%[11.2 µM],1.8%[11.6 µM]
CCc1ccccc1N(C)C(=O)c1cc2c(=O)oc3ccccc3c2s1,-10.7%,-2.1%,-17.3%,6.3%,-1.1%
O=C1c2c([N+](=O)[O-])cc([N+](=O)[O-])cc2S(=O)N1Cc1ccccc1 (stereo not given),31.6µM*,-1.7%,-26.8%,-11.4%,?
CCCCN(CCCC)C(=O)CN(C)S(=O)(=O)c1ccc2c(c1)c(=O)n(C)c(=O)n2C,2.3%,4.8%,-10.7%,7.5%,-1.7%
O=C(Cn1c(=O)n(Cc2ccc3c(c2)OCO3)c(=O)c2oc3ccccc3c21)Nc1ccccc1,?,-1.4%,-23.5%,-0.4%,?
COc1ccc(OCC(=O)Nc2cccc(-c3nc4ccccc4[nH]3)c2)cc1,?,-0.9%,20µM*[quencher],1.3%,?
CN(C)c1nc(=O)n(C2CCC(O)CC2)c(=O)n1C (stereo not given),.,-0.4%[201 µM],.,-0.4%[201 µM],.
COc1ccc(-n2c(C)c3c(OC)cccc(=O)c3c2C)cc1,17.8µM*,3.8%,-22.7%,7.7%,?
N/C(=N\OC(=O)c1ccc(Cl)c(Cl)c1)c1ccccn1,?,-0.7%,2.8%,0.2%,0.1%
COc1cc(OC)nc(-n2ncc(Br)c(Br)c2=O)n1,10µM*,-0.1%,-13.4%,5.4%,?
O=C(CCCOc1ccc(Cl)cc1Cl)N/N=C/c1ccccc1O,0.8%,31.6µM*[quencher],-4.1%,-15.9%[53 µM],6.1%
O=C(N=Nc1c(O)[nH]c2ccc(Br)cc12)c1ccccc1-n1cccc1,?,-8.5%,14.1µM*[quencher],-2.8%,?
SMILES,Tau fibril ThT,TR SRC2 fluor cs,Tau fluor cs,TRb SRC2 PPI,Tau FP inhib
Cc1ccc(C(=O)N/C(=C\c2ccc(-c3ccc([N+](=O)[O-])cc3)o2)C(=O)NC2CCS(=O)(=O)C2)cc1 (stereo not given),6.31µM*,-1.8%,?,-5.5%,9.3%
NC(CO)C(=O)NNCc1ccc(O)c(O)c1O (stereo not given),3.16µM*,-14.8%,?,3.8%,3.16µM*
CCOc1ccc2c(O)csc2c1,25.1µM*,0.3%,-12.7%,-2.8%,?
COc1ccc(C(=O)Oc2ccc(C(c3c(C)[nH][nH]c3=O)c3c(C)[nH][nH]c3=O)cc2OC)cc1,-19.5%,-2.1%,-4.1%,2.0%,-1.1%
CCN(C(=O)CN1CCN(c2ccc(O)cc2)CC1)c1c(N)n(Cc2ccccc2)c(=O)[nH]c1=O,28.2µM*,-4.2%,-27.0%,-1.8%,?
Cc1csc2nc(COc3ccccc3NC(=O)c3ccccc3Cl)cc(=O)n12,-9.6%,-2.2%,-21.7%,-4.3%,-8.9%
CCC1=NN2C(=N)/C(=C\c3ccc(SCc4ccco4)o3)C(=O)N=C2S1,10µM*,?,-28.7%,28.4%,6.1%
Cc1ccc(Nc2cc(C)nc3nncn23)c(C)c1,-4.9%,-0.3%,-5.6%,-10.2%,-5.5%
Cc1cc(Cl)ccc1NC(=O)C1CCN(S(=O)(=O)c2ccc3[nH]c(=O)ccc3c2)CC1,-0.1%,-0.5%,-5.9%,-3.9%,13.1%
O=C1c2cccc3cccc(c23)C(=O)N1/N=C/c1ccc(O)cc1O,-9.3%,-4.3%,-19.6%,10.3%,-8.9%
CC(=O)N1CC=C2C(C#N)=C(N)C(C#N)(C#N)[C@H](c3ccoc3)[C@H]2C1,?,4.6%,-23.5%,-13.1%,?
CCOC(=O)c1ccccc1NC(=O)Cn1nnc2sc3c(c2c1=O)CCCC3,-3.3%,0.4%,-12.5%,0.4%,-4.2%
CC1(C)OC(C)(C)/C(=C/Nc2ccc(O)cc2)C1=O,14.1µM*,1.4%,?,9.1%,?
CCCN1CCC(=NNc2ccc(S(=O)(=O)N3CCOCC3)cc2[N+](=O)[O-])CC1,-0.1%,1.1%,-11.4%,-6.6%,4.1%
Cc1cccc(NC(=O)c2cc(S(=O)(=O)N3CCc4ccccc43)ccc2F)c1C,-2.1%,-2.3%,-26.5%,7.1%,-10.9%
Oc1ccccc1-c1nc2cnccn2c1Nc1ccc(Cl)cc1,-14.2%,-1.2%,12.6µM*[quencher],2.6%,-1.4%
CC(=C\c1ccco1)/C=C1/SC(=S)N(CC(=O)O)C1=O,3.98µM*,-1.2%,?,-4.2%,?
Cc1nn(C)c2c1c(-c1ccccc1)cc(=O)n2Cc1ccc(F)cc1,?,-2.2%,-3.7%,9.2%,4.6%
CC(C)CCN1C(=O)c2ccccc2CC1(C)C(=O)NC1CCCCC1 (stereo not given),3.9%,4.5%,2.4%,1.1%,-1.4%
CCN(Cc1ccccc1)S(=O)(=O)c1ccc2[nH]c3c(c2c1)CCCCC3,0.5%,-1.5%,7.94µM*[quencher],1.0%,2.3%
O=C(Nc1cccc(-c2nc3ncccc3o2)c1)c1ccc(-c2cccc(Cl)c2Cl)o1,?,-0.2%,?,3.6%,-14.7%
COc1ccc(N2C(=O)C(Cl)=C(N3CCCC(C)C3)C2=O)cc1 (stereo not given),15.8µM*,1.2%,?,8.4%,28.2µM*
